Reference: PubChem BioAssay (NCI)
The panel holds about 83,000 compounds, 20% with a hit somewhere; the sample as a whole holds those more often.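 The test compound was applied at a single concentration to cells in 96-well plates for 48 hours, and percent growth was recorded.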 A number with no mark means an inactive call. Active and inactive are the calls of the source. How the source made its calls: active means growth percent below 10; inactive means the rest.

Experiments:
Experiment in all cases: NCI-60 one-dose screen, 48 h (100 = growth as untreated, 0 = no growth, -100 = all killed)
Conditions in all cases: 10 µM unless noted
T-47D breast = test system: T-47D breast
BT-549 breast = test system: BT-549 breast
MDA-MB-435 melanoma = test system: MDA-MB-435 melanoma
SW-620 colon = test system: SW-620 colon
MCF7 breast = test system: MCF7 breast
HCT-116 colon = test system: HCT-116 colon
HCC-2998 colon = test system: HCC-2998 colon
KM12 colon = test system: KM12 colon

SMILES	growth (T-47D breast)	growth (BT-549 breast)	growth (MDA-MB-435 melanoma)	growth (SW-620 colon)	growth (MCF7 breast)	growth (HCT-116 colon)	growth (HCC-2998 colon)	growth (KM12 colon)
O=C(Nc1ccccc1)Nc1ccccc1CNc1nc(Nc2ccc(OCCN3CCCC3)cc2)ncc1Cl	55.7%	74.8%	55.2%	73%	48.9%	45.7%	58.3%	43.7%
Cc1nc2sc(C(=O)Nc3ccccc3)c(N)c2cc1C(O)c1ccccc1 (stereo not drawn)	54.6%	67.9%	-18.3% (active)	24.1%	17%	11.8%	15.4%	18.3%
O=C1/C(=C/c2ccccc2)COc2ccc(O)cc21	80.7%	81.2%	68.4%	53.1%	23.7%	51.9%	101%	41.4%
CCOC(=O)c1ccc2c(c1)[n+](=O)c(C(C)=O)c(C(F)(F)F)n2[O-]	-26.1% (active)	-44.9% (active)	2.85% (active)	-0.801% (active)	-6.41% (active)	-38.9% (active)	-17.1% (active)	-85.5% (active)
CC(=O)c1c(/C=C/c2ccc(C)cc2)c2ccccc2[nH]c1=O	85.7%	95.1%	96.1%	95.1%	88.7%	91.7%	96.5%	100%
O=C(/C=C/c1ccc([N+](=O)[O-])cc1)c1cccc(Nc2nc(Nc3ccccc3)nc(Nc3ccccc3)n2)c1	47.1%	87.7%	91.7%	67.6%	15.6%	-11.9% (active)	46.1%	81.1%
C#CCOc1cccc(Nc2ncnc3c(NC(=O)CCl)cccc23)c1	-31.4% (active)	23%	26.4%	1.15% (active)	10.9%	2.88% (active)	91.8%	28.6%
COc1ccc2c(c1)C(c1c[nH]c3ccccc13)(c1c[nH]c3ccccc13)CCO2	-6.36% (active)	55.6%	49.9%	61.9%	30.7%	18.8%	72.4%	46.2%
COc1ccc(/C=C2/CCc3cc4ccc(OC)cc4[o+]c32)c(O)c1	67.2%	96.2%	2.85% (active)	11.9%	48.1%	-64.1% (active)	64.3%	45.4%
O=C(Nc1ccc(Cl)cc1)C1=NCCCCN1	68.6%	91.3%	72.6%	63.8%	81.5%	80%	96.2%	71.2%
C=C(C)[C@@H]1CC[C@]2(C(=O)NC(C)=O)CC[C@]3(C)[C@H](CC[C@@H]4[C@@]5(C)CCCNC(C)(C)[C@@H]5CC[C@]43C)[C@@H]12	17.6%	63.1%	-88.7% (active)	-50% (active)	-17.3% (active)	-69.7% (active)	-58.3% (active)	-2.16% (active)
COc1cc(/C=C/c2cc(/C=C/c3ccc(O)c(OC)c3)n(C(=O)Nc3ccc(C)cc3C)n2)ccc1O	-22.5% (active)	-33.8% (active)	-40.9% (active)	-10.9% (active)	-3.78% (active)	1.48% (active)	4.28% (active)	-9.35% (active)
CCN(CC)c1ccc(/C=N/NC(=O)c2ccccc2Nc2ccnc(C(F)(F)F)c2)c(O)c1	22.3%	38.5%	29.3%	37.3%	20.4%	27.7%	76.7%	31.4%
Cc1ccc(-c2nc(C#N)c(S(=O)(=O)n3nc(C)cc3N)o2)cc1	55.2%	80.4%	96.2%	15%	88.2%	65.5%	110%	92.8%
CC(C)(C)CC(C)(C)Nc1c(-c2c(O)c3ccccc3oc2=O)nc2sccn12	84.8%	111%	104%	96.9%	91.7%	98.2%	98.5%	107%
Cc1nn(-c2ccccc2)c(Oc2ccccc2)c1/C=N/NC(=O)Cn1c(=O)sc2ccccc21	14.7%	25.6%	54.3%	72%	25.4%	38.1%	72.2%	56%

SMILES	growth (T-47D breast)	growth (BT-549 breast)	growth (MDA-MB-435 melanoma)	growth (SW-620 colon)	growth (MCF7 breast)	growth (HCT-116 colon)	growth (HCC-2998 colon)	growth (KM12 colon)
C=C(C)Cn1c(SCC(=O)c2cccs2)nc2sc3c(c2c1=O)CCCC3	58.7%	81.2%	56%	38.6%	46.7%	29.3%	76.1%	42.9%
CN(C)c1ccc(/C=C/C2=[N+](C)c3ccccc3C2(C)C)cc1	20.5%	17.2%	12.9%	37.7%	5.64% (active)	15.7%	28%	7.96% (active)
O=C(O)/C=C/c1cn(-c2ccccc2)nc1-c1ccc(F)cc1	93.9%	90.7%	105%	89.8%	84%	82.5%	103%	90.4%
CC/C(=C(/c1ccc(Cl)cc1)c1ccc(OCCN(CC)CC)cc1)c1ccc(OC)cc1	39.1%	67.7%	69.1%	40.2%	13.7%	34.2%	54.7%	35.1%
CCOC(=O)CC1C(CNC(=O)NC)OC(n2cnc3c(NC(=O)Nc4ccccc4)ncnc32)C1O[Si](C)(C)C(C)(C)C (stereo not drawn)	27.1%	81.6%	53.6%	71.2%	18.1%	16.7%	61.8%	43.4%
COC(=O)c1c(C)nc(C)c2c1C(=O)C(Br)=C(NCCN1CCOCC1)C2=O	114%	101%	56.1%	92.1%	82.3%	67.4%	101%	96.9%
O=C(Oc1ccccc1)c1cc(O)c(O)c(O)c1	59.7%	65.1%	53.3%	62.7%	79.3%	58.8%	68.5%	74.7%
O=C(Nc1ccc(Oc2cccc(F)c2)c(Cl)c1)c1cnccn1	38.3%	59.9%	-21.2% (active)	22.7%	17.5%	32%	56.2%	30.3%
COc1cccc(C2C3=C(COC3=O)N(CCO)c3cc4c(cc32)OCCO4)c1 (stereo not drawn)	65.3%	14.5%	-28.2% (active)	17.7%	13.1%	3.53% (active)	4.51% (active)	-11.8% (active)
O=c1ccc2nc(-c3ccccc3)nn(-c3ccccn3)c-2c1	-40.9% (active)	108%	94.6%	-46.2% (active)	-37.1% (active)	42.7%	103%	104%
Cc1cc(C(=O)Nc2cc(Nc3ncccc3-c3ncnc4nc[nH]c34)ccc2F)cc(C(C)(C)C#N)c1	47%	54.5%	33.2%	34.3%	62.4%	14.1%	35.3%	35.9%
Cc1ccc2c(n1)C[C@H](C(C)(C)O)CC[C@H]2C	96.5%	112%	102%	104%	94.6%	97.4%	102%	109%
COc1ccc(Cn2cc3c(c2)-c2oncc2CC3)cc1	51.6%	64.3%	-40.8% (active)	27.2%	35.4%	29.6%	68.1%	52.3%
CC(C)c1nc(N(C)S(C)(=O)=O)nc(-c2ccc(F)cc2)c1/C=C/C(=O)C[C@@H](O)CC(=O)O	101%	94.2%	103%	108%	97.2%	91.1%	98.2%	97.1%
CCOc1ccc(N2C(=O)CCSC2=S)cc1	104%	108%	98%	104%	100%	112%	104%	107%
